Source: PubChem BioAssay

System: Noggin (protein binding on small-molecule microarray)
Test: Noggin binders on small-molecule microarray, primary screen, biochemical, 635/667 nm fluorescence (AID 1095);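 note: score merges 667 nm feature fluorescence with signal to noise over triplicate slides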
Conditions: 635 nm fluorescence, higher = more signal

SMILES	composite z-score
C=CCNC(=O)[C@@H]1[C@H]2C(=O)O[C@H](c3ccccc3)[C@H](c3ccccc3)N2[C@H](c2ccc(O)cc2)[C@@]12C(=O)Nc1ccc(C#CC3=CCCCC3)cc12	1.03
Cc1cccc([C@H]2C[C@H]3C(Br)=C[C@@]2(CO)C(=O)[C@]32CO2)c1	0.783
COCCOC(=O)N1C(=O)[C@@]2(c3cc(C#CCCO)ccc31)[C@H](C(=O)N1CCN(c3ncccn3)CC1)[C@H]1C(=O)O[C@H](c3ccccc3)[C@H](c3ccccc3)N1[C@@H]2c1ccc(OCCO)cc1	0.86
COC(=O)[C@H](Cc1ccccc1)N1CC(C)(OC)O[C@@H](Cc2ccccc2)[C@H]1/C=C/C1CC1 (stereo not given in full)	-0.305
CCOC(=O)C1=CCC(c2ccncc2)N(S(=O)(=O)c2ccc(C)cc2)C1 (stereo not given)	0.361
COC(=O)[C@@]1(Cc2ccc(F)cc2)[C@H]2c3cc(C(=O)N4CCCC4)n(Cc4ccc(C(F)(F)F)nc4)c3C[C@H]2CN1C(=O)c1ccccc1	0.373
COCCOC(=O)N1C(=O)[C@@]2(c3cc(C#CCNC(N)=O)ccc31)[C@H](c1ccccc1OCCO)N1[C@H](c3ccccc3)[C@H](c3ccccc3)OC(=O)[C@H]1[C@@H]2C(=O)N1CCCCCCC1	0.911
CCCCC(=C=CC[C@@H](O)c1ccccc1OCCO)C[C@@H](O)c1ccccn1	0.191
O=C(NCC(F)(F)F)[C@@H]1c2ccccc2C(=O)N(Cc2cc(C(F)(F)F)cc(C(F)(F)F)c2)[C@H]1c1ccc(CO)cc1	0.148
CC(CO)N1C(=O)[C@@H]2[C@H]3C(=O)OCC=C[C@H]3OC23C=CCN(c2ccc4ccccc4c2)C(=O)[C@@H]13 (stereo not given in full)	-1.89

Biological target: Neurogenic locus notch homolog protein 3 (Homo sapiens) (UniProt Q9UM47)
Test: NOTCH3 binders on small-molecule microarray, primary screen, biochemical, 635/667 nm fluorescence (AID 1096)
Conditions: NOTCH3 binding, 635 nm fluorescence, higher = more signal

Chain of Neurogenic locus notch homolog protein 3 (Homo sapiens) (Q9UM47 whole entry, looked up): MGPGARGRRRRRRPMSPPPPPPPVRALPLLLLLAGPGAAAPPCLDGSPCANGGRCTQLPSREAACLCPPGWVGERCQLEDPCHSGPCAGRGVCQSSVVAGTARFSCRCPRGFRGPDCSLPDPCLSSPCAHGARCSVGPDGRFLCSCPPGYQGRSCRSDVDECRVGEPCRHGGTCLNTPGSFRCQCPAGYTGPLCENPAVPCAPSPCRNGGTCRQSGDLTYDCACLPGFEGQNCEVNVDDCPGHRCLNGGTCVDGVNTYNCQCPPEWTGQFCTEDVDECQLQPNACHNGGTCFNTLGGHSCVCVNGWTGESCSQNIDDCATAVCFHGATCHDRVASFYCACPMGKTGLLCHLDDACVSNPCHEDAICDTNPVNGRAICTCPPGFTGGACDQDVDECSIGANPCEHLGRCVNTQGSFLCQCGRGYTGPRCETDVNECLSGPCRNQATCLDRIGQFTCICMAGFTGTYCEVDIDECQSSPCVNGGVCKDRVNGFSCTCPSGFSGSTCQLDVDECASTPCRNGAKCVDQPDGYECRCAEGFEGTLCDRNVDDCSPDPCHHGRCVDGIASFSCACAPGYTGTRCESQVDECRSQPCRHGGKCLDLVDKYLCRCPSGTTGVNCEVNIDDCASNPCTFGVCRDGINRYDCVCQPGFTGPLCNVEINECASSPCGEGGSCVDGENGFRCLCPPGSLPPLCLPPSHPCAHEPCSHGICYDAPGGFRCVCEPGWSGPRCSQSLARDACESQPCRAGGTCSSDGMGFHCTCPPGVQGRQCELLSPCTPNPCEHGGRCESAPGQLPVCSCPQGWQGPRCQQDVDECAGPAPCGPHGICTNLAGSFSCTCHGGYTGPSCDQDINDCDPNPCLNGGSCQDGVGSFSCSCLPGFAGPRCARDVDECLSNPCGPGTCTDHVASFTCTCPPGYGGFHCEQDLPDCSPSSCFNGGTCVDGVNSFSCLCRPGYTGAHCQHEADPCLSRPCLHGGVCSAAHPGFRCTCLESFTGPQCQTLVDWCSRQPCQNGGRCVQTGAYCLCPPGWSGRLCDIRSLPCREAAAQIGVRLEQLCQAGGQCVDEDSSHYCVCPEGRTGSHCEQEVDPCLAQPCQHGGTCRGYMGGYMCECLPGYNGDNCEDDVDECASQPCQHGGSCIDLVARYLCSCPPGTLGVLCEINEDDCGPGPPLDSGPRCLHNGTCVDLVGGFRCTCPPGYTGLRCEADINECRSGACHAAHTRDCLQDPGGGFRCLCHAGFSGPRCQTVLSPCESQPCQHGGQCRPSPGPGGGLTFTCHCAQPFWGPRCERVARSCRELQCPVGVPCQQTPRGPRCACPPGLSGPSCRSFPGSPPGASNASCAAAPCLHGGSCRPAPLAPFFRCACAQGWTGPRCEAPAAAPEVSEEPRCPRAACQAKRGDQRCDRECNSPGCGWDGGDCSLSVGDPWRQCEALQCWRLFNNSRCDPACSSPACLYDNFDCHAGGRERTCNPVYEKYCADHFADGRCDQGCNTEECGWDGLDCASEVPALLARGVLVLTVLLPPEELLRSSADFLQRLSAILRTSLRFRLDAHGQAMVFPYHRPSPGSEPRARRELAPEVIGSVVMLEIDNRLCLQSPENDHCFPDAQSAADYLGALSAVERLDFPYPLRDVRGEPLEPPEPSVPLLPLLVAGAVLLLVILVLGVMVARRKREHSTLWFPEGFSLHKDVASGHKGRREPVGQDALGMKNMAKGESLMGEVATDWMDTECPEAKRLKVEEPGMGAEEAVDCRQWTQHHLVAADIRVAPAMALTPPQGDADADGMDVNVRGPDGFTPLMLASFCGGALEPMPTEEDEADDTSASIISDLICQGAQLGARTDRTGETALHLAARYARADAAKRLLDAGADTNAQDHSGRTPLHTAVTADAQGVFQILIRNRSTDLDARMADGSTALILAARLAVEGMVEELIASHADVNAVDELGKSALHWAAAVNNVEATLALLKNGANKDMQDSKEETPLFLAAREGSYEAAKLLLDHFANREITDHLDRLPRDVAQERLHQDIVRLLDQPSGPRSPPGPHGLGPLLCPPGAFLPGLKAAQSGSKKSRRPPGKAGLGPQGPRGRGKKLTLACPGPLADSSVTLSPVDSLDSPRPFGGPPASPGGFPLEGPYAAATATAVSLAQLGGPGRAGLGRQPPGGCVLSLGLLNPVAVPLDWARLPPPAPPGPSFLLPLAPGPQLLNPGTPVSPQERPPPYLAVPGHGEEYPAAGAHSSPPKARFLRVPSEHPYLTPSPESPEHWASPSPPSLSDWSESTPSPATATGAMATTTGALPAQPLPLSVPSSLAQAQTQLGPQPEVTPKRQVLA

SMILES	composite z-score
C[C@@]1([C@@H](NS(=O)(=O)c2cccc3cccnc23)c2ccc(-c3ccccc3)cc2)C[C@H]1C1CCCCC1	0.818
O=C1O[C@H](c2ccccc2)[C@H](c2ccccc2)N2[C@H]1[C@@H](C(=O)N1CCN(c3ncccn3)CC1)[C@]1(C(=O)Nc3ccc(C#CC4(O)CCCCCC4)cc31)[C@H]2c1ccc(O)cc1	1.11
C=CCC(OC(C)=O)[C@@H]1[C@@H](N(Cc2ccc(-c3ccccc3)cc2)C(=O)Cc2ccc(OC)cc2)c2cc(OCCCO)ccc2N1C(=O)c1ccc2ccccc2c1 (stereo not given in full)	0.0678
O=C(NC1CC1)[C@@H]1c2ccccc2C(=O)N(C2CCCCC2)[C@H]1c1ccc(CO)cc1	0.25
COC(=O)[C@@]1(Cc2ccccc2)[C@H]2c3cc(C(=O)N(C)C)n(Cc4nc5ccccc5[nH]4)c3C[C@H]2CN1C(=O)c1ccccc1	1.06
C=CCOC(=O)[C@@H]1[C@H]2C(=O)O[C@H](c3ccccc3)[C@H](c3ccccc3)N2[C@H](c2ccc(OCCOC(=O)[C@@H]3C[C@@H]4C(=O)N[C@@H](CC(C)C)C(=O)N4[C@@H]3c3ccc(O)cc3)cc2)[C@@]12C(=O)Nc1ccc(I)cc12	1.08
COCCOC(=O)N1C(=O)[C@@]2(c3cc(C#CCNC(N)=O)ccc31)[C@H](C(N)=O)[C@H]1C(=O)O[C@H](c3ccccc3)[C@H](c3ccccc3)N1[C@@H]2c1ccc(O)cc1	-0.564
C=CCNC(=O)[C@H]1[C@@H]2C(=O)O[C@@H](c3ccccc3)[C@@H](c3ccccc3)N2[C@@H](c2ccc(OCCO)cc2)[C@]12C(=O)Nc1ccc(C#Cc3ccc(OC)cc3)cc12	1.11
CN1C(=O)C2C=CC(C(O)c3ccc(I)cc3)N(N(c3ccccc3)c3ccccc3)C2C1=O (stereo not given)	-0.239
Cc1ccc(S[C@]2(C(=O)NCc3ccccc3)CC(=O)N(Cc3ccccc3Cl)[C@@H]2c2ccc(CO)cc2)cc1	-0.0303
C[C@]1(C(=O)O)c2ccccc2C(=O)N(Cc2cc(C(F)(F)F)cc(C(F)(F)F)c2)[C@H]1c1ccc(CO)cc1	0.483
COC(=O)C(CC#Cc1ccc2c(c1)[C@]1(C(=O)N2)[C@H](C(N)=O)[C@H]2C(=O)O[C@H](c3ccccc3)[C@H](c3ccccc3)N2[C@@H]1c1ccccc1OCCO)C(=O)OC	0.576
COC(=O)[C@@]1(Cc2ccc(F)cc2)[C@H]2c3cc(C(=O)N(C)C)n(Cc4ccc(C(F)(F)F)nc4)c3C[C@H]2CN1C(=O)c1ccccc1	1.02
CCN1C(=O)C2CC(=O)C3C(CN(S(=O)(=O)c4ccc(C)cc4)C3c3ccc(C)cc3)C2C1=O (stereo not given)	0.627
C=C[C@H](OC)[C@@H](O)c1ccc(OC)c(O)c1	-0.436
CCCCCN1CC=CC23O[C@@H]4/C=C\CCCOC(=O)C4[C@H]2C(=O)N(CCCCCO)[C@@H]3C1=O (stereo not given in full)	-0.0581
CC(C)C[C@H]1NC(=O)CNC(=O)[C@@]23C(=O)N[C@@H](Cc4ccccc4)C2[C@H](C)[C@@]2(C)O[C@H]2C3/C=C/C/C=C\CNC1=O (stereo not given in full)	0.713
C=CCNC(=O)[C@@H]1[C@H]2C(=O)O[C@H](c3ccccc3)[C@H](c3ccccc3)N2[C@H](c2ccc(OCCO)cc2)[C@@]12C(=O)Nc1ccc(C#CCNC(N)=O)cc12	0.266

SMILES	composite z-score
CC(C)[Si](C#Cc1ccccc1)(O[C@H](c1ccccc1)c1cn(Cc2ccccc2)nn1)C(C)C	1.01
C=C(C(=O)CC[C@@H](OC(=O)c1cccnc1)c1cccc(OCCO)c1)C(C)C	0.144
CCCCN1CC=CC23O[C@@H]4/C=C\CCC(C)OC(=O)C4[C@H]2C(=O)N(CCO)[C@@H]3C1=O (stereo not given in full)	-0.342
O=C/C=C/c1ccc(-c2ccccc2)cc1	-0.586
COc1cc(CO)cc(I)c1O[C@H]1C=C(C(=O)NCCO)C[C@@H](N(CCN2CCOCC2)C(=O)C2CCCO2)[C@@H]1O (stereo not given in full)	-0.204
CC(C)C[C@@H]1NC(=O)[C@H]2C[C@@H](C(=O)O)[C@@H](c3cccc(OCCO)c3)N2C1=O	0.632
COc1cc(Cc2cc3c(c(CCc4ccccc4)n2)[Si](C(C)C)(C(C)C)O[C@H]3c2ccccc2)cc(OC)c1OC	-0.446
C=CCNC(=O)[C@@H]1[C@H]2C(=O)O[C@H](c3ccccc3)[C@H](c3ccccc3)N2[C@H](c2ccc(O)cc2)[C@@]12C(=O)Nc1ccc(C#CC3=CCCCC3)cc12	1.05
Cc1cccc([C@H]2C[C@H]3C(Br)=C[C@@]2(CO)C(=O)[C@]32CO2)c1	0.353
COCCOC(=O)N1C(=O)[C@@]2(c3cc(C#CCCO)ccc31)[C@H](C(=O)N1CCN(c3ncccn3)CC1)[C@H]1C(=O)O[C@H](c3ccccc3)[C@H](c3ccccc3)N1[C@@H]2c1ccc(OCCO)cc1	1.05
COC(=O)[C@H](Cc1ccccc1)N1CC(C)(OC)O[C@@H](Cc2ccccc2)[C@H]1/C=C/C1CC1 (stereo not given in full)	-0.68
CCOC(=O)C1=CCC(c2ccncc2)N(S(=O)(=O)c2ccc(C)cc2)C1 (stereo not given)	1.09
COC(=O)[C@@]1(Cc2ccc(F)cc2)[C@H]2c3cc(C(=O)N4CCCC4)n(Cc4ccc(C(F)(F)F)nc4)c3C[C@H]2CN1C(=O)c1ccccc1	1.03
COCCOC(=O)N1C(=O)[C@@]2(c3cc(C#CCNC(N)=O)ccc31)[C@H](c1ccccc1OCCO)N1[C@H](c3ccccc3)[C@H](c3ccccc3)OC(=O)[C@H]1[C@@H]2C(=O)N1CCCCCCC1	1.11
CCCCC(=C=CC[C@@H](O)c1ccccc1OCCO)C[C@@H](O)c1ccccn1	0.311
O=C(NCC(F)(F)F)[C@@H]1c2ccccc2C(=O)N(Cc2cc(C(F)(F)F)cc(C(F)(F)F)c2)[C@H]1c1ccc(CO)cc1	-0.122
CC(CO)N1C(=O)[C@@H]2[C@H]3C(=O)OCC=C[C@H]3OC23C=CCN(c2ccc4ccccc4c2)C(=O)[C@@H]13 (stereo not given in full)	-1.4
